The whole screen tested about 140,000 compounds, of which about 4,300 (3.1%) were called active. About 21% were inconclusive and are not listed. This is one part of a sample in which actives are shown more often than they occur.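 The calls were made as follows: active = readout at or below -70, meaning at least 70% loss of cells showing the perinucleolar compartment, a nuclear body marking cancer cells; inconclusive = readout between -30 and a set limit; inactive = the rest.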

The nature of this experiment: High Content Assay for Compounds that inhibit the Assembly of the Perinucleolar Compartment.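 Also: plate controls were DMSO wells for no effect and camptothecin positive control wells for full effect.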 The conditions noted are these: PC3M PTB-GFP, PNC prevalence imaging, 16 h; at 10 µM; hits give low values. The method in brief: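 PC3M cells stably expressing PTB-GFP, 750–1000 cells/well, treated 16 h at 37 °C with compound (23 nl of library stock), in duplicate. After paraformaldehyde fixation and Hoechst stain, imaged at 20x; PNC prevalence scored by image analysis.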
Turning to `O=[N+]([O-])c1ccc(NCCCO)c(C(F)(F)F)c1`, the activity change (PNC), negative = inhibition is 59.3% (inactive). With `CCCCN(CC)C(=S)Nc1ccc2nc3n(c(=O)c2c1)CCCCC3` the figure was 41.2% (inactive); with `O=c1cc(CN2CCN(S(=O)(=O)/C=C/c3ccccc3)CC2)c2ccc(O)cc2o1`, -11.6% (inactive); with `O=C(/C=C/c1ccc(Cl)cc1)N1CCN(c2ccccc2[N+](=O)[O-])CC1`, -91.4% (active). Turning to `CN(C)CCNC(=O)Nc1cccc(Cl)c1Cl`, the activity change (PNC), negative = inhibition was 17.8% (inactive). With `O=C(COC(=O)c1cc([N+](=O)[O-])ccc1NCc1ccccc1)NC1CCCCC1` the figure was 50.7% (inactive); with `CCc1ccc(C2C(C#N)=C(N)N(N(C)C)C3=C2C(=O)CCC3)s1` (stereo not drawn), 36.4% (inactive). Regarding `Cc1nc2c(c(=O)n1Cc1ccco1)c1nc3ccccc3nc1n2Cc1ccccc1`, the activity change (PNC), negative = inhibition was 32.1% (inactive). On to `CC(=O)NC1=NN(C(C)=O)C(C)(c2ccc(C)cc2)S1` (stereo not drawn), for which the activity change (PNC), negative = inhibition was 54.1% (inactive). Consider `COc1cc2c(cc1OC)CN(C(=O)c1ccc(S(=O)(=O)N3CCCCCC3)cc1)CC2`, for which the activity change (PNC), negative = inhibition is -8.24% (inactive). For the molecule `CCNc1nc(NC(C)C)nc(OCCOC(=O)c2ccccc2)n1`, the activity change (PNC), negative = inhibition is -100% (active). Regarding `CN(CC(=O)Nc1ccc(S(=O)(=O)N2CCCC2)cc1)Cc1ccc(Cl)c(Cl)c1`, the activity change (PNC), negative = inhibition was 14.3% (inactive). For the molecule `COc1ccc(NC(=O)c2ccc(OC)cc2)cc1`, the activity change (PNC), negative = inhibition was 29.1% (inactive). Consider `CO/N=C/c1ccc(N2CCN(C(=O)c3cccc(Cl)c3)CC2)c([N+](=O)[O-])c1`, for which the activity change (PNC), negative = inhibition is 77.9% (inactive). Turning to `COC(=O)C1=C(C)N(C)C(=S)NC1c1ccccc1` (stereo not drawn), the activity change (PNC), negative = inhibition was -28.4% (inactive). Regarding `CC1(C)CC(=O)NC=C(c2ccccc2)C1`, the activity change (PNC), negative = inhibition is 20.5% (inactive).

For `c1ccc2cc3c(NCCN4CCOCC4)ccnc3cc2c1`, the activity change (PNC), negative = inhibition is -103% (active). The same measure for `Cc1ccc(SCC(=O)Nc2ccc3c(c2)OCCO3)cc1`: 36.7% (inactive); for `COc1ccc(-c2cc(C(=O)NCc3ccco3)no2)cc1OC`: -7.14% (inactive). For `CC(CC(=O)N1CCN(c2ccccc2)CC1)c1ccccc1` (stereo not drawn), the activity change (PNC), negative = inhibition is -11.1% (inactive).

On to `Cc1cc(C)c2c(c1)cc(C)c1nnc(SCC(=O)Nc3cc(C)on3)n12`, for which the activity change (PNC), negative = inhibition was -88.4% (active). For the molecule `CCCCCC(=O)Nc1ccc(S(=O)(=O)Nc2ccc(Cl)nn2)cc1`, the activity change (PNC), negative = inhibition was 31.2% (inactive). Turning to `CN1CCN(C(=O)/C(=C\c2cccs2)NC(=O)c2cccs2)CC1`, the activity change (PNC), negative = inhibition was 0.966% (inactive). As to `CC(=O)c1ccc(NC(=O)N[C@@H](Cc2ccccc2)C(=O)O)cc1`, the activity change (PNC), negative = inhibition is 64.7% (inactive).

With `O=C(CN1CCN(S(=O)(=O)c2ccc(Br)cc2)CC1)Nc1ccccc1C(=O)c1ccccc1`, the activity change (PNC), negative = inhibition is 41.1% (inactive).

In the case of `Cc1ccc2[nH]c(=O)c(CC=C(Cl)Cl)c(C)c2c1`, the activity change (PNC), negative = inhibition is 8.75% (inactive). On to `CCOc1ccccc1Nc1nnc(SCC(=O)Nc2cc(C)on2)s1`, for which the activity change (PNC), negative = inhibition is 1.96% (inactive). In the case of `COc1ccc(/C=N/Nc2nc3ccccc3c(=O)[nH]2)cc1`, the activity change (PNC), negative = inhibition is 25.5% (inactive). Turning to `CCOc1ccccc1N1CCN(C(=S)Nc2ccc(S(N)(=O)=O)cc2)CC1`, the activity change (PNC), negative = inhibition was -28.8% (inactive). Take `CN(c1ccccc1)S(=O)(=O)c1ccc(Cl)c(C(=O)NCCc2c[nH]c3ccccc23)c1`: the activity change (PNC), negative = inhibition is -83.7% (active). With `Cc1ccc(N(C(=O)c2ccc(CN3CCOCC3)o2)C(C(=O)NCCC(C)C)c2cccs2)c(C)c1` (stereo not drawn) the figure was 4.19% (inactive); with `Cc1nc(CNS(=O)(=O)c2cccnc2)cs1`, 14.3% (inactive); with `Cc1cc(C(F)(F)F)nn1-c1nc(-c2ccco2)cc(C(F)(F)F)n1`, -13% (inactive). Turning to `CCCOC(=O)c1[nH]c2c(c1C)C(=O)CC(c1cccs1)C2` (stereo not drawn), the activity change (PNC), negative = inhibition was -85.9% (active). On to `COC(=O)Cc1csc(/N=C/c2c(O)n(-c3cccc(C(F)(F)F)c3)c(=O)c3ccccc23)n1`, for which the activity change (PNC), negative = inhibition was -11.4% (inactive). The same measure for `CNC(=O)NC(=O)C(OC(=O)c1cccc(S(=O)(=O)N2CCCCC2)c1)c1ccccc1` (stereo not drawn): -3.58% (inactive); for `CC(C)C(=O)NC(=S)Nc1ccccc1F`: 28.8% (inactive). Consider `COc1cccc(NC(=O)CC(c2ccc(OC(C)C)cc2)c2ccccc2OC)c1` (stereo not drawn), for which the activity change (PNC), negative = inhibition is 21% (inactive).

For the molecule `O=C(Nc1c2c(nc3ccccc13)CCCC2)c1ccccc1Br`, the activity change (PNC), negative = inhibition is -109% (active).

As to `C=CCn1c(SCc2c(C(=O)OC)sc(N)c2C(=O)OC)nnc1-c1ccc(Cl)cc1`, the activity change (PNC), negative = inhibition is 7.94% (inactive). The same measure for `CCOc1nc(-c2ccc(OC)cc2)ccc1-c1noc(-c2cc(OC)c(OC)c(OC)c2)n1`: -17.5% (inactive); for `O=C(Nc1cccc2ccccc12)N1CCN(Cc2ccc3c(c2)OCO3)CC1`: -95.4% (active). With `O=C(N/N=C/c1ccc(O)cc1)/C(=C/c1ccc([N+](=O)[O-])cc1)NC(=O)c1ccccc1`, the activity change (PNC), negative = inhibition is -101% (active). For `CCC(C)(C)C1CCC(=NNC(=O)c2ccc(Br)o2)CC1` (stereo not drawn), the activity change (PNC), negative = inhibition is -3.73% (inactive).

`Cc1nc(NCCN)c(C#N)c2c1COC(C)(C)C2`: the activity change (PNC), negative = inhibition is 32.5% (inactive). The same measure for `CC(C)Nc1nc(N(c2ccccc2)c2ccccc2)nc(-n2ccnc2)n1`: -4.69% (inactive).

As to `COc1cccc(-n2c(SCC(=O)c3c[nH]c4ccccc34)nc3ccccc3c2=O)c1`, the activity change (PNC), negative = inhibition was -15.1% (inactive). For the molecule `N#Cc1ccsc1NC(=O)CN1CCCCC1`, the activity change (PNC), negative = inhibition was 8.2% (inactive).

The values above are taken from PubChem BioAssay AID2417 (National Center for Advancing Translational Sciences (NCATS), 2010).
